Assay outcomes from PubChem BioAssay.
An excerpt weighted towards active compounds, which were near 2.4% of everything screened.
CHO-K1 Ca PAM – nonselective activator or artifact in parental CHO-K1 calcium assay. 360,000 tested, 0.02% active. ATP EC20, Fluo-8 calcium fluorescence; 0% at ATP EC20, 100% at ATP max. activation, % at 3 µM;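 active = activation above the run cutoff, the mean activation of all test compounds plus 3 SD, cut at about 40% in these data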;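 note: peak over basal fluorescence ratio in a 140 s read after ATP addition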
M1 antag – human CHRM1 antagonism | P11229 | inhibition, % at 3 µM | CHO-K1 hM1, Fluo-8 calcium fluorescence, ACh EC80 antagonist | 360,000 tested, 1.3% active;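 active = percent inhibition above its own plate's cutoff, namely the mean of that plate's compound wells plus 3 SD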;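 note: peak over basal fluorescence ratio during 140 s after agonist addition; 0% = ACh EC80 plus DMSO and 100% = DMSO alone without agonist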
Target sequence (P11229 whole entry, looked up): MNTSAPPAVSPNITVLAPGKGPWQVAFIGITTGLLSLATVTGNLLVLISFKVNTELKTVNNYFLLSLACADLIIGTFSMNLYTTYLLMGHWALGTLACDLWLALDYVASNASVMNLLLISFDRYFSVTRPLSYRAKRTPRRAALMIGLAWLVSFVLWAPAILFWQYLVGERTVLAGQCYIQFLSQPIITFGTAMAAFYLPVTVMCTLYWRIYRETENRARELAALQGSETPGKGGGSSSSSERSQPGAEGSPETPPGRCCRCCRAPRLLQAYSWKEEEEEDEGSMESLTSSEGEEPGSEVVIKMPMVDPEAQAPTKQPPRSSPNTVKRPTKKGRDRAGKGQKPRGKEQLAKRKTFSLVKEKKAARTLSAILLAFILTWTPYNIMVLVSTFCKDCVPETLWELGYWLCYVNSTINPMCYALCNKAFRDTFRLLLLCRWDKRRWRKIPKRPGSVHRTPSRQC
CHO-K1 Ca antag – M1 antagonist counterscreen hit in parental CHO-K1 cells. ATP-induced calcium, Fluo-8 fluorescence. inhibition, % at 3 µM. 360,000 tested, 0.6% active. AID 602250;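 active = inhibition above a per-plate cutoff, the plate's mean sample inhibition plus 3 SD, cut at about 24% in these data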;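 note: 0% = DMSO plus EC80 ATP and 100% = DMSO alone without ATP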
M1 ag parental – counter-screen for M1 agonists: effect in parental CHO-K1 cells. Fluo-8 calcium fluorescence; scaled to maximal ATP response, vehicle zero. 360,000 tested, 0.48% active. activation, % at 3 µM; in the data active = activation above about 15%;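 note: untransfected CHO-K1 host cells lacking M1 receptor as counterscreen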
CHRM1 agonist – agonists of human M1 muscarinic receptor. P11229. CHO-K1 hM1, Fluo-8 calcium fluorescence, agonist mode; 0% DMSO, 100% acetylcholine EC100. activation, % at 3 µM. 360,000 tested, 0.33% active. AID 588814;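 active = activation above the run's mean compound activation plus 3 SD, cut at about 16% in these data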;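 note: peak over basal fluorescence ratio within a 140 s kinetic read after compound addition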
M1 PAM – human CHRM1 positive allosteric modulation | P11229 | CHO-K1 hM1, Fluo-8 calcium fluorescence, ACh EC20; 0% = ACh EC20, 100% = maximal ACh | activation, % at 3 µM | 360,000 tested, 0.088% active | AID 588819; in the data active = activation above about 19%, passing the limit was not always enough
Numbers without * were called inactive.

For O=C(COc1ccc(-c2ccccc2)cc1)Nc1cccnc1 the results were CHO-K1 Ca PAM -11, M1 antag 39*, CHO-K1 Ca antag 15, M1 ag parental 18*, CHRM1 agonist 2 and M1 PAM -14.
For Cc1nnc2ccc(Oc3ccc(-c4ccccc4)cc3)nn12 the results were CHO-K1 Ca PAM -8, M1 antag 34*, CHO-K1 Ca antag 40*, M1 ag parental 10, CHRM1 agonist -3 and M1 PAM -12.
For O=C(CSc1nnc(-c2cccc(Br)c2)o1)NCC1CCCO1 (configuration not stated) the results were CHO-K1 Ca PAM -12, M1 antag 1, CHO-K1 Ca antag 26*, M1 ag parental 0, CHRM1 agonist 0 and M1 PAM 5.
Screening O=C(COC(=O)c1ccc(O)cc1O)Nc1cc(-c2ccccc2)nn1-c1ccccc1 returned CHO-K1 Ca PAM 10, M1 antag -3, CHO-K1 Ca antag 16, M1 ag parental 1, CHRM1 agonist 0 and M1 PAM 6.
Screening CCOC(=O)C1CCCN(C(=O)COc2ccc(C(=O)c3ccccc3)cc2)C1 (configuration not stated) returned CHO-K1 Ca PAM -22, M1 antag -4, CHO-K1 Ca antag 11, M1 ag parental 1, CHRM1 agonist 0 and M1 PAM 1.
Screening CN(CC(=O)Nc1c(Cl)cccc1Cl)C(=O)c1sccc1-c1ccccc1 returned CHO-K1 Ca PAM 12, M1 antag -10, CHO-K1 Ca antag -1, M1 ag parental 2, CHRM1 agonist -3 and M1 PAM 7.
COc1ccc(S(=O)(=O)Nc2ccccc2C(=O)NCc2cccnc2)cc1C was read as CHO-K1 Ca PAM 3, M1 antag -3, CHO-K1 Ca antag -9, M1 ag parental 1, CHRM1 agonist -6 and M1 PAM 5.
COc1ccccc1/C=C/CN1CCC(n2nccc2NC(=O)CCc2ccccc2)CC1 was read as CHO-K1 Ca PAM -16, M1 antag 31, CHO-K1 Ca antag 24*, M1 ag parental 15*, CHRM1 agonist 1 and M1 PAM -7.
Screening COc1cccc(CNS(=O)(=O)c2c(C)[nH]c(C)c2C(=O)N2CCCC2)c1 returned CHO-K1 Ca PAM 6, M1 antag -13, CHO-K1 Ca antag -23, M1 ag parental 0, CHRM1 agonist -2 and M1 PAM 9.
For CCN=C(NCC)SC1CC(=O)N(c2ccccc2)C1=O (configuration not stated) the results were CHO-K1 Ca PAM -2, M1 antag 25*, CHO-K1 Ca antag 20, M1 ag parental 6, CHRM1 agonist 3 and M1 PAM -17.
`C[C@@H]1CN([C@@H](C)CO)C(=O)CCCn2nncc2CO[C@H]1CN(C)Cc1ccc(Oc2ccccc2)cc1` gave CHO-K1 Ca PAM 3, M1 antag 40*, CHO-K1 Ca antag -3, M1 ag parental 0, CHRM1 agonist -12 and M1 PAM -29.
For O=C(Nc1cccc2ccccc12)N1CCCN(c2c(Cl)cncc2Cl)CC1 the results were CHO-K1 Ca PAM 14, M1 antag -2, CHO-K1 Ca antag -2, M1 ag parental 3, CHRM1 agonist -3 and M1 PAM -3.
For CC(C)(C)c1ccc(C(=O)NC(=S)NCc2cccnc2)cc1 the results were CHO-K1 Ca PAM 3, M1 antag 8, CHO-K1 Ca antag -5, M1 ag parental 3, CHRM1 agonist -8 and M1 PAM -16.
For O=C(CNC(=O)c1ccc(S(=O)(=O)N2CCCC2)cc1)N/N=C/c1ccc(Cl)cc1 the results were CHO-K1 Ca PAM 6, M1 antag -6, CHO-K1 Ca antag 6, M1 ag parental 0, CHRM1 agonist -8 and M1 PAM 1.
`CCC(=O)NC(=S)Nc1cccc(-c2nc3ncccc3o2)c1` gave CHO-K1 Ca PAM 10, M1 antag -6, CHO-K1 Ca antag 1, M1 ag parental 1, CHRM1 agonist -9 and M1 PAM 8.
`O=C(O)CN(c1ccc(F)cc1)S(=O)(=O)c1ccc2c(c1)OCCO2` gave CHO-K1 Ca PAM 5, M1 antag -18, CHO-K1 Ca antag -5, M1 ag parental 0, CHRM1 agonist -3 and M1 PAM 13.
`CC(C)CN1C(=O)c2ccc(NC(=O)c3ccco3)cc2C1=O` gave CHO-K1 Ca PAM -1, M1 antag -3, CHO-K1 Ca antag -9, M1 ag parental 1, CHRM1 agonist -4 and M1 PAM 3.
